AC50 and activity, negative = inhibition data for 94 compounds are collected here from PubChem BioAssay AID1851 (National Center for Advancing Translational Sciences (NCATS), 2009).

Several values for one entry are separate records, joined by “and”; a condition that tells them apart may be missing. Equal entries are not always repeated. Screen size: about 16,000 compounds; about 5,700 (36%) were called active. About 24% were inconclusive and are not listed. Some of the results follow. Unmarked numbers belong to inactive results. Calls come from the whole dose curve; as a rule, active = well fitted curve in the direction sought with a large enough effect; inconclusive = small, poorly fitted or top-dose-only effect, or effect the other way; inactive = no such curve, though single readings can be large or run the other way.
% is set by controls: 0 for no effect and ±100 for the full control effect.

The target of the test is Cytochrome P450 1A2 (Homo sapiens) (UniProt P05177). Briefly: Cytochrome panel assay with activity outcomes. As to conditions: recombinant CYP, pro-luciferin dealkylation, luminescence, p450-cyp1a2; series mostly up to 57.1 µM.
Chain of Cytochrome P450 1A2 (Homo sapiens) (P05177 whole entry, looked up): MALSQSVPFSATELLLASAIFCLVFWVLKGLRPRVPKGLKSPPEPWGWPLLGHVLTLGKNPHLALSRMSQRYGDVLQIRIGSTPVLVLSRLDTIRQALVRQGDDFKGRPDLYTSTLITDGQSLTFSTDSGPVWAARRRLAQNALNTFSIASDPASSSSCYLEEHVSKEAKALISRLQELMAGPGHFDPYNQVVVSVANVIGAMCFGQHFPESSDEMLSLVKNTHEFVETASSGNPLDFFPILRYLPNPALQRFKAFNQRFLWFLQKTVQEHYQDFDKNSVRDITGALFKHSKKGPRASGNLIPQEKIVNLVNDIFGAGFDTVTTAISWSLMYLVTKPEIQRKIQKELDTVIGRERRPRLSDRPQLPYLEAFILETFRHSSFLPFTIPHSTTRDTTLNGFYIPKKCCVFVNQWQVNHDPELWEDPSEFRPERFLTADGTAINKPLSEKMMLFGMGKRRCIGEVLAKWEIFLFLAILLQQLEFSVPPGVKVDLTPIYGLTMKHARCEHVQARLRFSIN
As for `CN(C)c1ccc(-c2cncnc2NCc2cccnc2)cc1`, the AC50 is 1 µM (active).

For the compound `CN(Cc1ccco1)c1cc(-c2cccnc2)ncn1`, the AC50 was 0.316 µM (active).

`CSc1nncc(-c2ccc(F)c(F)c2)n1`: the AC50 was 3.55 µM (active).

`COc1cccc(-c2nccc(-n3ccnc3)n2)c1`: the AC50 was 0.0316 µM (active).

For `CCOc1ccc(C(CC(=O)O)NC(=O)COc2ccccc2)cc1` (centres undefined), the AC50 result is “inactive”.

In the case of `COC(=O)c1sccc1NC(=O)c1cc(-c2ccc(C)cc2C)nc2ccccc12`, the AC50 entry is “inactive”.

With `CCOCC(=O)Nc1c(C(=O)Nc2ccccc2OC)oc2ccccc12`, the AC50 is 0.398 µM (active).

Regarding `Cc1nc2cnc(Oc3ccccc3)nc2n(-c2ccccc2)c1=O`, the concentration at half-maximal activity (AC50) is 10 µM (active).

With `Cc1ccc(S(=O)(=O)N[C@H](CO)C(=O)O)cc1`, the activity, negative = inhibition is -12% [at 11.4 µM].

Take `O=C(NC1CCCC1)c1cnn2c(C(F)(F)F)cc(-c3ccco3)nc12`: the half-maximal activity concentration (AC50) was 2.24 µM (active).

For `Cc1cc2nc(SCCOC(=O)Nc3ccc(Cl)cc3)nc(C)c2cc1C`, the concentration at half-maximal activity (AC50) was 1.41 µM (active).

For `O=C1c2cccc3c(Nc4ccccc4Cl)c([N+](=O)[O-])cc(c23)C(=O)N1CCO`, the AC50 is 1.78 µM (active).

Consider `C=CC[C@@H]1C=C[C@@H](O/N=C\[C@@H](OC)[C@H](C)/C=C\CC(=O)OC)[C@@H](CO)O1`, for which the activity, negative = inhibition is -0.319% [at 11.4 µM].

Turning to `Nc1ccc(S(=O)(=O)Nc2ccccn2)cc1`, the activity, negative = inhibition is -9.64% [at 25.6 µM].

For `CC[C@@H](C)[C@H]1O[C@]2(CC[C@@H]1C)C[C@@H]1C[C@H](C/C=C(/C)[C@H](O[C@@H]3C[C@H](OC)[C@H](O[C@@H]4C[C@H](OC)[C@@H](O)[C@H](C)O4)[C@H](C)O3)[C@@H](C)/C=C\C=C3CO[C@@H]4[C@H](O)C(C)=C[C@@H](C(=O)O1)[C@]34O)O2` (tested in a mixture with another compound), the AC50 result is “inactive”.

With `CCOC(=O)C1CCN(C(=O)C2CCN(S(=O)(=O)N3CCCC3)CC2)CC1`, the AC50 result is “inactive”.

On to `Cc1ccc(CNC(=O)[C@H]2C[C@@H]2[C@H](NP(=O)(c2ccccc2)c2ccccc2)c2ccccc2)c(F)c1F`, for which the AC50 entry was “inactive”.

As for `COc1ccc2nc(SCC(=O)c3ccco3)[nH]c2c1`, the concentration at half-maximal activity (AC50) was 7.08 µM (active).

For `c1ccc2sc(NC3=NCN(C4CCCCCC4)CN3)nc2c1`, the AC50 entry is “inactive”.

As for `Cc1noc(C)c1-c1nc(Nc2ccncc2)c2ccccc2n1`, the concentration at half-maximal activity (AC50) was 0.1 µM (active).

In the case of `COC(=O)c1cc(NC(=O)/C=C/c2ccc3c(c2)OCO3)cc(C(=O)OC)c1`, the AC50 was 12.6 µM (active).

Regarding `NCCCCCC(=O)O`, the AC50 entry is “inactive”.

As to `N#Cc1nc(-c2cccs2)oc1NCc1ccccc1`, the half-maximal activity concentration (AC50) was 1.12 µM (active).

Take `CC[C@H](C)N(C)C(=O)c1cc2ccccc2c(-c2ccccc2Cl)n1`: the AC50 result is “inactive”.

As to `O=C(CSc1nccn1-c1ccccc1)c1ccc(Cl)cc1`, the AC50 is 0.891 µM (active).

On to `O=C(O)CCC(=O)CCC(=O)c1ccccc1`, for which the AC50 entry is “inactive”.

With `Cc1noc(C)c1C(=O)N1CCC2(CC1)CN(C(=O)Nc1cccc(F)c1)C2`, the AC50 result is “inactive”.

`COc1ccc2[nH]cc(CCNc3cc(-c4ccoc4)ncn3)c2c1`: the half-maximal activity concentration (AC50) was 0.631 µM (active).

Regarding `CC(C)CCOc1ccc(NC(=O)C2OC3OC(C)(C)OC3C3OC(C)(C)OC23)cc1` (centres undefined), the AC50 result was “inactive”.

Take `CCOC(=O)C1=C(C)N=C2c3ccccc3C(=O)C2C1c1ccc(C)cc1` (centres undefined): the AC50 is 3.16 µM (active).

On to `C1CCN(CC[C@@H]2CCCCN2)CC1`, for which the activity, negative = inhibition is -7.33% [at 11.4 µM].

With `C[C@@H](c1ccccc1)N1C(=O)[C@H]2[C@@H]3[C@H](O)[C@H](O)CC(=O)[C@H]3CC[C@H]2C1=O`, the activity, negative = inhibition was 6.67% [at 11.4 µM] and -2.18% [at 11.4 µM].

Consider `COc1ccc(S(=O)(=O)N2CCC(N3CCCCC3)CC2)cc1`, for which the AC50 entry is “inactive”.

Take `FC(F)(F)c1ccccc1-c1nccc(NCc2cccs2)n1`: the concentration at half-maximal activity (AC50) was 1.26 µM (active).

Consider `O=C(c1cnccn1)N1CCC2(CC1)CN(c1ccncc1)C2`, for which the AC50 entry was “inactive”.

For the compound `CC(=O)Nc1nc(NC(C)=O)c2[nH]c(CO)nc2n1`, the activity, negative = inhibition is -14.4% [at 11.4 µM].

Consider `CCOC(=O)O[C@]1(C(=O)COC(=O)CC)CC[C@@H]2[C@@H]3CCC4=CC(=O)C=C[C@@]4(C)[C@H]3[C@H](O)C[C@]21C`, for which the activity, negative = inhibition is -16.4% [at 25.6 µM].

For the compound `Nc1[nH]c(=O)nc2c1ncn2[C@H]1O[C@@H](CO)[C@@H](O)[C@@H]1O`, the activity, negative = inhibition is -0.635% [at 11.4 µM].

For the compound `CCOC(=O)N1CCN(C(=O)c2ccc3nc(SCc4ccc(F)cc4)n(C)c3c2)CC1`, the AC50 entry is “inactive”.

For the compound `O=C1CN=C(Nc2ccccc2)N1Cc1cccs1`, the half-maximal activity concentration (AC50) was 12.6 µM (active).

Consider `NCCn1c(=O)c(CCc2ccccc2)nc2cncnc21`, for which the AC50 was 12.6 µM (active).

For `COc1ccc(-n2c(=O)c(-c3ccc(F)cc3)nc3cncnc32)cc1`, the AC50 entry was “inactive”.

As to `COc1ccc2c(c1)C(=O)N(CCc1ccc(S(=O)(=O)NC(=O)NC3CCCCC3)cc1)C(=O)C2(C)C`, the AC50 result is “inactive”.

Turning to `NCc1ccccc1CC(=O)N[C@@H]1C(=O)N2C(C(=O)O)=C(CSc3nnnn3CC(=O)O)CS[C@@H]12`, the activity, negative = inhibition was -9.72% [at 25.6 µM].

As to `CCOc1cc2c(C)cc(=O)oc2cc1Cl`, the AC50 was 0.501 µM (active).

For `COCCNc1ncnc2ccc(-c3ccc(N(C)C)cc3)cc12`, the half-maximal activity concentration (AC50) is 0.251 µM (active).

For `COc1ccc(-c2cc(C(=O)Nc3nc4c(C)cccc4s3)c3ccccc3n2)cc1OC`, the AC50 result is “inactive”.

As for `COc1cc2c(cc1OC)C(C(=O)N1CCOCC1)C(c1cccs1)N(C)C2=O` (centres undefined), the AC50 result was “inactive”.

Take `O=C(Nc1cccc(OC(=O)c2ccco2)c1)c1ccco1`: the concentration at half-maximal activity (AC50) was 22.4 µM (active).

Consider `c1nc(N2CCNCC2)c2cc(-c3ccc4c(c3)OCO4)ccc2n1`, for which the AC50 was 2 µM (active).

As for `CO[C@H]1COC(=O)[C@H]2CCCN2C(=O)[C@@H](C)COC(=O)C/C=C\[C@@H]1C`, the activity, negative = inhibition is -1.05% [at 11.4 µM].

On to `Cc1cnc(CNc2ccnc(-c3ccccc3C(F)(F)F)n2)cn1`, for which the AC50 was 15.8 µM (active).

With `O=C(Nc1cccc(C(=O)Nc2ccc(S(=O)(=O)O)c3cc(S(=O)(=O)O)cc(S(=O)(=O)O)c23)c1)Nc1cccc(C(=O)Nc2ccc(S(=O)(=O)O)c3cc(S(=O)(=O)O)cc(S(=O)(=O)O)c23)c1`, the AC50 entry is “inactive”.

As for `O=C(C=C1SCCS1)/C=C/c1ccco1`, the AC50 is 11.2 µM (active).

Regarding `Cn1c(=O)c2c(ncn2CN2CCN(Cn3cnc4c3c(=O)n(C)c(=O)n4C)CC2)n(C)c1=O`, the activity, negative = inhibition is -18.2% [at 2.29 µM].

For the compound `CCCCN(CC)C(=O)Cc1ccccc1OC`, the AC50 was 14.1 µM (active).

In the case of `O=C(O)c1c2c(c(O)c3c1CN(C1CCCCC1)CO3)OCN(C1CCCCC1)C2`, the activity, negative = inhibition is 3.18% [at 11.4 µM].

Consider `CC(=O)OC[C@@H]1O[C@@H](O/N=C2/C[C@@H](O)[C@@H](O)[C@@H]3[C@@H]4C(=O)N(Cc5ccc6c(c5)OCO6)C(=O)[C@H]4CC[C@@H]23)[C@H](OC(C)=O)[C@H](OC(C)=O)[C@@H]1OC(C)=O`, for which the activity, negative = inhibition is -15% [at 11.4 µM].

Regarding `CCS(=O)(=O)N1CCC(C(=O)NCc2ccco2)CC1`, the AC50 entry was “inactive”.

Consider `O=C(Nc1ncc(Cc2cccc(Cl)c2)s1)c1cccs1`, for which the half-maximal activity concentration (AC50) is 1.58 µM (active).

Turning to `COc1cc(OC)c(OC)cc1C=NCC1(c2ccccc2)CCCC1`, the AC50 is 8.91 µM (active).

Regarding `CCOC(=O)NCc1ccc2c(c1)cc(C)n2C`, the half-maximal activity concentration (AC50) was 2 µM (active).

Turning to `Cn1cccc1C(=O)N1CCC2(CCCN(c3cccc(-c4ccccc4)c3)C2)CC1`, the half-maximal activity concentration (AC50) was 15.8 µM (active).

As to `COc1ccc(-c2cc(C(F)(F)F)n3nc(C(=O)NCc4ccco4)c(Cl)c3n2)cc1`, the half-maximal activity concentration (AC50) was 3.55 µM (active).

On to `O=C(NCc1ccc(F)cc1)C1CCN(S(=O)(=O)N2CCCCC2)CC1`, for which the AC50 result was “inactive”.

As for `O=C(CP(=O)(c1ccccc1)c1ccccc1)Nn1cnnc1`, the AC50 result was “inactive”.

In the case of `Cc1nc([N+](=O)[O-])c(N2CCN(C)CC2)n1Cc1ccccc1`, the AC50 result was “inactive”.

`COC(=O)C1Cc2c([nH]c3ccccc23)CN1` (centres undefined): the AC50 was 0.398 µM (active).

Take `NC(N)=[N+]1CCc2ccccc2C1`: the AC50 result was “inactive”.

As for `O=C(O)[C@@H](S)[C@H](S)C(=O)O`, the activity, negative = inhibition was -20.1% [at 11.4 µM].

As for `COc1ccc(CNc2ccnc(-c3ccccc3Cl)n2)c(OC)c1`, the concentration at half-maximal activity (AC50) is 5.01 µM (active).

For `Cc1cnc(CNc2cc(-c3cccc(C#N)c3)ncn2)cn1`, the AC50 was 15.8 µM (active).

As for `NC(=O)CNC(=O)[C@@H]1CC2(CC(c3cccc([N+](=O)[O-])c3)=NO2)CN1C(=O)c1ccccc1` (some centres undefined), the AC50 entry is “inactive”.

For `CC(=O)OC[C@@H]1O[C@@H](O/N=C2/C[C@@H](O)[C@@H](O)[C@@H]3[C@H]4C(=O)N(c5ccc(F)cc5F)C(=O)[C@@H]4CC[C@@H]23)[C@H](OC(C)=O)[C@H](OC(C)=O)[C@@H]1OC(C)=O`, the activity, negative = inhibition is 2.88% [at 11.4 µM].

Take `COCC(=O)N1CCC2(CCCN(C(=O)Nc3cccc(F)c3)C2)CC1`: the AC50 result was “inactive”.

Regarding `CN(c1ccccc1)c1nc(-n2ccnc2)nc(-n2ccnc2)n1`, the AC50 was 0.158 µM (active).

Take `NC1(C(=O)O)C[C@H](C(=O)O)[C@H](C(=O)O)C1` (some centres undefined): the AC50 entry is “inactive”.

`COC(=O)[C@@]1(Cc2ccc(F)cc2)[C@H]2c3cc(C(=O)N(C)C)n(Cc4ccc(C)c(F)c4F)c3C[C@H]2CN1C(=O)c1ccccc1`: the AC50 result was “inactive”.

Take `COc1ccc(Oc2ncc3nc(C)c(=O)n(-c4ccc(OC)cc4)c3n2)cc1`: the concentration at half-maximal activity (AC50) was 15.8 µM (active).

`O=C(CCN1C(=O)c2ccccc2C1=O)Oc1ccc2ccccc2c1`: the AC50 was 17.8 µM (active).

`OC(COCC1COc2ccccc2O1)CN1CCc2ccccc2C1` (centres undefined): the AC50 is 5.01 µM (active).

Turning to `O=C(NCC1CCCO1)C(c1cccnc1)N(C(=O)Cc1cccs1)c1cccnc1` (centres undefined), the AC50 entry is “inactive”.

For the compound `Cc1ccc(/C(O)=C2/C(=O)C(=O)N(CCCn3ccnc3)C2c2ccccn2)cc1` (centres undefined), the AC50 entry is “inactive”.

Consider `C=CCSc1ccsc1C(=O)O`, for which the AC50 entry was “inactive”.

In the case of `O=C(Nc1cccc(F)c1)N1CCC2(CC1)CCN(C(=O)c1csnn1)CC2`, the AC50 result is “inactive”.

Regarding `NCCc1ccn[nH]1`, the activity, negative = inhibition was -2.19% [at 25.6 µM].

In the case of `Cc1ccccc1Cn1cc(NC(=O)CSc2nc3c(c(C(F)(F)F)n2)CCc2ccccc2-3)cn1`, the AC50 was 7.08 µM (active).

In the case of `CC1(C)C2([N+](=O)[O-])CN3CC1([N+](=O)[O-])CN(C2)C31CCCC1`, the AC50 entry is “inactive”.

As to `C=N[C@H](C(=O)N[C@@H]1C(=O)N2[C@@H]1SC(C)(C)[C@@H]2C(=O)O)c1ccccc1`, the AC50 result is “inactive”.

On to `CCOC(=O)c1c(-c2ccccc2)nc2ccc(Cl)cn12`, for which the concentration at half-maximal activity (AC50) is 2.51 µM (active).

`COc1ccc(/C=N/n2cnc3c([nH]c4ccc(Br)cc43)c2=O)cc1CN1CCOCC1`: the AC50 was 12.6 µM (active).

Take `Cc1cc(C(F)F)n2nc(C(=O)Nc3sc4c(c3C#N)CCC(C)C4)nc2n1` (centres undefined): the AC50 entry is “inactive”.

For `O=C(CCCN1CCC(O)(c2cccc(C(F)(F)F)c2)CC1)c1ccc(F)cc1`, the AC50 entry is “inactive”.

As to `CC(=O)Nc1ccc(S(=O)(=O)N=S(C)C)cc1`, the AC50 result was “inactive”.
